Test systems include MDA-MB-435 melanoma; SW-620 colon; HCT-116 colon; HCC-2998 colon; MCF7 breast; KM12 colon.
Common to all, as to experiment: NCI-60 one-dose screen, 48 h (100 = growth as untreated, 0 = no growth, -100 = all killed)
Holding throughout (details): 10 µM unless noted

About 83,000 compounds went through this panel and 20% of them were active in at least one assay; those are over-represented in the sample as a whole.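 Values shown are percent growth following 48 h exposure of cells in 96-well plates to a single concentration of compound; below 10 was considered active.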 A number with no mark means an inactive call. Calls of active or inactive are those of the source.

Take `[Cl][Ru].c1ccc(-c2cccc(-c3ccccn3)n2)nc1.c1ccc(-c2ccnc3c2ccc2c(-c4ccccc4)ccnc23)cc1`: the growth in the assay with MDA-MB-435 melanoma is 10.5%; in the assay on SW-620 colon it was 40.2%; in the assay on HCT-116 colon it was 36.9%; in the assay on HCC-2998 colon, 31.3%.
Take `O=C(CSc1nc2sc3c(c2c(=O)n1-c1ccc(Cl)cc1)CCCC3)NNC(=O)Nc1cccc(C(F)(F)F)c1`: the growth in the assay on MDA-MB-435 melanoma was 24.5%; in the assay on SW-620 colon it was 22.1%; in the assay on MCF7 breast it was 16.7%; in the assay with HCT-116 colon, 5.54% (active); in the assay on HCC-2998 colon, 38.9%; in the assay on KM12 colon it was 11%.
`CCCC(=O)NC(c1cccc(N(C)C)c1)c1cc(C)c2cccnc2c1O` (centres undefined): the growth was 77.6% in the assay with MDA-MB-435 melanoma; 50% in the assay with SW-620 colon; 35.3% in the assay with MCF7 breast; 57.9% in the assay with HCC-2998 colon; 54.9% in the assay on KM12 colon.
As to `N#Cc1nc(-c2ccccc2)oc1N1CCC(CO)C1` (centres undefined), the growth in the assay with MDA-MB-435 melanoma is 95.7%; with SW-620 colon, 98.4%; with MCF7 breast, 49.8%; in the assay on HCT-116 colon, 107%; with HCC-2998 colon it was 115%; with KM12 colon it was 101%.
As for `C#C[C@]1(O)CC[C@H]2[C@@H]3CC=C4c5sc(Nc6ccc(Cl)cn6)nc5CC[C@]4(C)[C@H]3CC[C@@]21C`, the growth with MDA-MB-435 melanoma was 41.4%; with MCF7 breast, 17.6%; with HCT-116 colon, 34.5%; with KM12 colon, 38.9%.
For the molecule `CS(=O)(=O)c1ccc(-c2nc3ccccn3c2/C=N/Nc2nc(-c3ccc(Br)cc3)cs2)cc1`, the growth in the assay on MDA-MB-435 melanoma was 97.2%; in the assay on SW-620 colon, 98.2%; with MCF7 breast it was 92.4%; in the assay with HCT-116 colon, 101%; with HCC-2998 colon it was 120%; with KM12 colon, 101%.
Take `OC1CCN(CCCOc2c3ccccc3nc3c2oc2ccc(Cl)cc23)CC1`: the growth with MDA-MB-435 melanoma is -40.6% (active); in the assay with SW-620 colon, 2.39% (active); in the assay with MCF7 breast, 2.99% (active); in the assay with HCT-116 colon, 15.9%; in the assay with KM12 colon, 1.06% (active).
Regarding `Cc1ccc(-c2nc(C(Cl)Cl)nc3cc(-c4ccccc4)nn23)cc1`, the growth in the assay on MDA-MB-435 melanoma was 16.1%; with SW-620 colon it was -40.3% (active); in the assay on MCF7 breast it was 25.4%; with HCT-116 colon it was 11.8%; in the assay with KM12 colon, -6.93% (active).
Consider `COC(=O)C(C)NS(=O)(=O)/N=C1\NC(=O)NC1=C(Cl)Cl` (centres undefined), for which the growth in the assay with MDA-MB-435 melanoma was 105%; with MCF7 breast, 98%; in the assay on HCT-116 colon, 102%; in the assay on HCC-2998 colon, 113%; in the assay with KM12 colon, 105%.
As for `CN(C)CCCOc1c2ccc(Cl)cc2nc2c1oc1ccc(Cl)cc12`, the growth is -10.2% (active) in the assay with MDA-MB-435 melanoma; -82.9% (active) in the assay with SW-620 colon; 10.8% in the assay with HCT-116 colon; -67.9% (active) with HCC-2998 colon; -62.3% (active) in the assay with KM12 colon.
As for `CCOC(=O)c1c(Nc2ccccc2)nn2c(-c3ccco3)c(C#N)cnc12`, the growth with MDA-MB-435 melanoma is 93%; in the assay on SW-620 colon it was 94.7%; in the assay with MCF7 breast, 83.2%; in the assay with HCT-116 colon it was 92.5%; with HCC-2998 colon it was 112%.
Turning to `CCOC(=O)c1c(NC(=O)c2cccc(C(F)(F)F)c2)sc2cc(O)ccc12`, the growth is 104% in the assay on MDA-MB-435 melanoma, 103% in the assay on SW-620 colon, 91.7% in the assay with HCT-116 colon and 95.5% in the assay with KM12 colon.
`O=C(CSc1nc2sc3c(c2c(=O)n1-c1ccc(Cl)cc1)CCCC3)NNC(=O)Nc1ccc(Cl)c(C(F)(F)F)c1`: the growth in the assay with MDA-MB-435 melanoma was 46.8%; in the assay with SW-620 colon, 4.66% (active); in the assay on HCT-116 colon it was 13.6%; with HCC-2998 colon, 42.4%; with KM12 colon it was 25.9%.
Regarding `CC(C)(O)c1cncc(-c2ccc3ncnc(N4CCc5cc(F)c(Cl)cc54)c3c2)c1`, the growth is 17.1% in the assay with MDA-MB-435 melanoma; 40.1% with SW-620 colon; 10.8% with MCF7 breast; 34.2% in the assay on HCC-2998 colon; 35.1% in the assay with KM12 colon.
For the molecule `Cc1cc(C(=O)Nc2sc3c(c2C(N)=O)CCC(=O)C3)ccc1OCCN1CCCCC1`, the growth with MDA-MB-435 melanoma was 103%; in the assay on SW-620 colon, 86.5%; in the assay with HCT-116 colon it was 84.1%; with KM12 colon, 88.7%.
On to `NC(=O)c1cc(-c2ccc3ncnc(N4CCc5cc(F)c(Cl)cc54)c3c2)cnc1N`, for which the growth in the assay with MDA-MB-435 melanoma is 25.2%; in the assay on SW-620 colon it was 35.9%; with HCT-116 colon, 19.3%; with HCC-2998 colon, 37.5%.
Take `N=C1CC(=O)NN1C(=O)CSc1nc2sc3c(c2c(=O)n1-c1ccc(Cl)cc1)CCCC3`: the growth with MDA-MB-435 melanoma is 106%; in the assay on SW-620 colon, 98%; with HCC-2998 colon, 116%; in the assay with KM12 colon, 104%.
On to `O=C(NNc1nc2cc(F)ccc2n2c(CN3CC4(COC4)C3)ccc12)c1cnccn1`, for which the growth with MDA-MB-435 melanoma is 35.2%; in the assay on MCF7 breast, 13.6%; in the assay with HCT-116 colon it was 22%; with HCC-2998 colon, 57.3%; with KM12 colon, 23%.
Regarding `COc1cc2nc(-c3ccc(Cl)cc3)cc(OCCCNCC3CCCO3)c2cc1OC` (centres undefined), the growth was 12.4% in the assay with MDA-MB-435 melanoma; 54.3% with SW-620 colon; 36% with MCF7 breast; 25.1% in the assay on HCT-116 colon; 70.6% in the assay on HCC-2998 colon; 39.8% with KM12 colon.
In the case of `CC(C)Sc1nc(Nc2ccc(S(N)(=O)=O)cc2)c(C#N)c(-c2ccc(F)cc2)n1`, the growth with MDA-MB-435 melanoma was 49.9%; in the assay with SW-620 colon, 24.3%; in the assay on MCF7 breast, 31.6%; in the assay on HCC-2998 colon it was 58.8%; with KM12 colon, 48.8%.
Take `Nc1cc(-c2c[nH]c3ccc(F)cc23)nc2cc(-c3c[nH]c4ccc(F)cc34)nn12`: the growth with MDA-MB-435 melanoma was 64.2%; in the assay with SW-620 colon, 4.64% (active); with MCF7 breast it was 37%; in the assay on HCC-2998 colon it was 72.5%.
As for `Cc1cc2nc3c4cc(Cl)ccc4n(CC(=S)NCCN(C)C)c3nc2cc1C`, the growth in the assay with MDA-MB-435 melanoma was -92.4% (active); in the assay on SW-620 colon it was -91.4% (active); in the assay with MCF7 breast it was -81.5% (active); with HCT-116 colon it was -94.2% (active); with HCC-2998 colon it was -82.9% (active); with KM12 colon, -60.2% (active).
Regarding `CCCC(=O)NC(c1ccc2c(c1)OC(F)(F)O2)c1cc(C)c2cccnc2c1O` (centres undefined), the growth is 22.9% with MDA-MB-435 melanoma; 30.3% with SW-620 colon; 24.1% with MCF7 breast; 26.2% in the assay with HCT-116 colon; 53.3% in the assay on HCC-2998 colon.
As for `CCN(CC)c1ccc(C=O)c(OCc2cn(CC(=O)Nc3ccc(Cl)cc3)nn2)c1`, the growth is 79.8% in the assay with MDA-MB-435 melanoma; 85.6% in the assay with SW-620 colon; 52.9% in the assay on MCF7 breast; 47.3% with HCT-116 colon; 86.1% in the assay with HCC-2998 colon; 70.4% with KM12 colon.
As for `Cc1cc(=O)oc2cc(OCCCOc3ccc(/C=C/C(=O)Nc4ccc(Cl)cc4)cc3)ccc12`, the growth was 61.1% with MDA-MB-435 melanoma, 27.2% with SW-620 colon, 64.8% in the assay on HCT-116 colon and 69.6% with HCC-2998 colon.
Consider `Clc1ccc2oc3c(OCCCn4ccnc4)c4ccccc4nc3c2c1`, for which the growth was 64.6% with MDA-MB-435 melanoma; 36.1% in the assay with SW-620 colon; 63.2% in the assay with MCF7 breast; 28.9% in the assay on HCT-116 colon; 55.8% with KM12 colon.
As to `COC(=O)c1ccc(NC(=S)N2CCc3ccc([N+](=O)[O-])cc3C2)cc1O`, the growth in the assay on MDA-MB-435 melanoma was 111%; with SW-620 colon it was 110%; with MCF7 breast, 92.7%; in the assay with HCT-116 colon, 117%; in the assay on KM12 colon, 103%.
As to `COc1ccccc1C(=O)CSc1nc(Nc2ccc(S(N)(=O)=O)cc2)c2ccccc2n1`, the growth in the assay with MDA-MB-435 melanoma is 90.4%; in the assay with MCF7 breast it was 44.6%; in the assay with HCT-116 colon it was 77%; in the assay on HCC-2998 colon, 103%; in the assay with KM12 colon it was 78.4%.
For the molecule `Clc1ccc2c(NCCCn3ccnc3)c3oc4ccc(Cl)cc4c3nc2c1`, the growth was 86.2% with MDA-MB-435 melanoma; 57% in the assay on SW-620 colon; 53.8% in the assay on MCF7 breast; 81% in the assay with HCT-116 colon; 79% with HCC-2998 colon; 87.6% in the assay with KM12 colon.
For `COc1ccc(/C=C2\SC(=Nc3cc(C)on3)NC2=O)cc1`, the growth is 104% in the assay with MDA-MB-435 melanoma; 89.2% in the assay on MCF7 breast; 96.1% in the assay with HCT-116 colon; 108% in the assay on HCC-2998 colon; 108% with KM12 colon.
For `COc1ccc(CNS(=O)(=O)/N=C2\NC(=O)NC2=C(Cl)Cl)cc1`, the growth in the assay on MDA-MB-435 melanoma was -3.14% (active); in the assay on SW-620 colon it was 27.2%; in the assay with MCF7 breast, 18.2%; in the assay on HCT-116 colon, 6.95% (active); with KM12 colon, 17.1%.

(Values after PubChem BioAssay (NCI).)
